# Compound activity deposited in PubChem BioAssay by National Center for Advancing Translational Sciences (NCATS).
# Most compounds without a hit are left out; they make up all but 4.7% or so of the library.
# FH mod – Identification of activators of human fumarate hydratase by quantitative high-throughput screening; Fumarate hydratase, mitochondrial (Homo sapiens), P07954; FH coupled MDH/diaphorase resazurin fluorescence, 15 min; Potency, µM (titrated, usually from 79.9 µM), actives largely listed as inhibitors; 54,000 compounds, 0.22% hits; further: the screen sought activators but most active calls are inhibition curves; nearly all actives have a fitted effect of over 45% in size
# NTMT1 inh – Primary qHTS for Inhibitors of N-terminal methyltransferase 1 (NTMT1): MTaseGlo Assay; NTMT1 MTase-Glo SAH luminescence, purified enzyme; N-terminal Xaa-Pro-Lys N-methyltransferase 1 (Homo sapiens), Q9BV86; Potency, µM (series often up to 114 µM), most hits filed as inhibitors; 59,000 compounds, 2.5% hits; further: nearly all actives have a fitted effect of over 65% in size
# HTT-AS promoter – Primary qHTS for Identification of Small Molecule Activators of Huntingtin-Antisense Promoter Activity. HEK293 HTT-AS promoter firefly luciferase reporter, 24 h; response scale: percent change from vehicle, -100% = no light. Potency, µM (titrated, usually from 57.5 µM), actives largely listed as activators. 48,000 compounds, 0.24% hits. AID 1508624, 2021; further: nearly all actives have a fitted effect of over 55% in size
#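 HEK293 cells carrying firefly luciferase reporters were seeded at 2,500 per well in Opti-MEM and cultured for 24 h. They were then treated with compounds at up to 57.5 uM final for 24 h at 37 degrees C before Dual-Glo luminescence readout.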
# DRV1 agonist – qHTS for Agonists of Human Resolvin D1 Receptor DRV1; CHO-K1 GPR32 beta-arrestin PathHunter luminescence, 90 min; zero percent set by DMSO-only wells; activation, % at 76.9 µM; 48,000 compounds, 2.5% hits;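 active means activation of at least 60% and not above a set upper limit, about 1 call in 100 departs from these limits; inconclusive means activation of 40% to 60%, or above that upper limit; inactive means activation under 40%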
# Target sequence (O75388 whole entry, looked up): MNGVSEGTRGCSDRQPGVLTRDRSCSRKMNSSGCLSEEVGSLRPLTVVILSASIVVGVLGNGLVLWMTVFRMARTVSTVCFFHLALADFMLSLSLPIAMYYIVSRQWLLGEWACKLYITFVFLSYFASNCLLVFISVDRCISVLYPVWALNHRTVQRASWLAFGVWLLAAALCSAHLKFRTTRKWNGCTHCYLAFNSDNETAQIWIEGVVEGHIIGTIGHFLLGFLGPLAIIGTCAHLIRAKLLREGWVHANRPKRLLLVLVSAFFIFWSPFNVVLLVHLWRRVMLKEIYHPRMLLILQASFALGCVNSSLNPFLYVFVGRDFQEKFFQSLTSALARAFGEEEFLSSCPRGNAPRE
#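 Beta-arrestin recruitment read-out: luminescence from complemented beta-Gal in CHO-K1 GPR32 PathHunter cells, measured 1 h after detection reagent at ambient temperature following 90 min compound exposure at 37 °C; DMSO served as basal (EC0) control.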
# GALC G270D up – A Novel Cell-Based Assay to Identify Small Molecules for B -Galactocerebrosidase; P54803; 145M-Twi-hGALC-G270D cells (Twitcher mouse brain line with human GALC G270D), HMU-beta-Gal fluorescence, 48 h; Potency, µM (highest dose often 57.5 µM), usual class: activators; 45,000 compounds, 0.1% hits; further: nearly all actives have a fitted effect of over 65% in size
#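 Mutant human GALC (G270D), stably expressed in a Twitcher mouse brain cell line lacking endogenous GALC, is measured in live-treated cells via 6-hexadecanoylamino-4-methylumbelliferyl-β-galactoside hydrolysis (0.1 mM final, pH 5.2) with fluorescent detection.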
# HTT promoter inh – Primary qHTS for Identification of Small Molecule Inhibitors of Huntingtin Promoter Activity; AID 1508623, 2021; Potency, µM (highest dose often 57.5 µM), actives largely listed as inhibitors; 48,000 compounds, 0.93% hits; HEK293 HTT promoter firefly luciferase reporter, 24 h; further: nearly all actives have a fitted effect of over 50% in size
#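 HEK293 luciferase promoter-reporter cells (2,500/well) plated 24 h, then compounds added at up to 57.5 uM final for 24 h at 37 °C. Firefly luminescence by Dual-Glo, normalized to vehicle (0%) and zero RLU (-100%).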
# Hits are given with their value; 0 = inactive; ? = inconclusive; - = no result shown; ! = not active in a repeat; [ ] = dose if it differs, or a comment. Unless noted, the call rests on the fitted dose curve; in most records, active means well fitted curve in the direction sought with a large enough effect; inconclusive means small, poorly fitted or top-dose-only effect, or another doubt; inactive means no such curve, though single readings can be large; an effect the other way counts as inactive or inconclusive.
SMILES,FH mod,NTMT1 inh,HTT-AS promoter,DRV1 agonist,GALC G270D up,HTT promoter inh
COc1ccc(NCc2cccn2-c2nnc(N3CCOCC3)s2)cc1OC,?,0,0,0,0,?
Cc1noc2ncnc(NCCc3ccccc3)c12,0,0,0,?,0,14.1µM
Cc1ccccc1C(=O)Nc1nnc(SCc2cc(=O)n3ccccc3n2)s1,0,0,0,0,0,0
NC(=O)Nc1cc(-c2ccc(CN3CCOCC3)c(F)c2)sc1C(=O)N[C@H]1CCCNC1,-,0,-,-,-,-
O=S(=O)(Nc1ccc(O)c(Sc2nc3ccccc3s2)c1)c1cc(Cl)ccc1Cl,15.8µM,0,0,0,0,?
CCCSc1nc(NC2CC2c2ccc(F)c(F)c2)c2nnn(C3CC(OCCO)C(O)C3O)c2n1 (stereo not given),0,?,-,-,-,-
O=C(CC1C(=O)OCCN1Cc1ccccc1)Nc1cccc(C(F)(F)F)c1 (stereo not given),0,0,0,112,0,?
Cc1c(Cl)ccc2sc(N3CCN(C(=O)C4CC4)CC3)nc12,0,?,0,76.5,0,0
C[C@@H]1C(=O)OC2[C@H](O)[C@]34[C@H]5C[C@@H](C(C)(C)C)[C@]36[C@@H](OC(=O)[C@@H]6O)O[C@@]4(C(=O)O5)[C@]21O (stereo not given in full),-,0,-,-,-,-
O=C1Cc2cc(S(=O)(=O)N3CCN(c4ccc(F)cc4)CC3)ccc2N1,-,0,-,-,-,-
Cc1ccc(S(=O)(=O)Nc2cnccc2C(=O)Nc2ccc(N3CCOCC3)cc2)cc1,-,0,-,-,-,-
O=C(Nc1nnc(S(=O)(=O)N2CCCc3ccccc32)s1)c1cccc(Cl)c1,0,0,0,74,0,?
CC(C)Oc1ccc(CNC(=O)Nc2ccc3c(c2)N(C)C(=O)c2ccccc2S3)cc1,?,0,0,0,0,25µM
O=C(Nc1noc2ccccc12)c1cccc(F)c1,0,?,2µM,0,0,0
N#Cc1c(C(=O)c2cccs2)no[n+]1[O-],-,0,-,-,-,-
O=C(CSc1cn(CCNC(=O)c2cccc(C(F)(F)F)c2)c2ccccc12)Nc1ccc2c(c1)OCCO2,0,0,0,111.8,0,?
CCOC(=O)c1ccc(NS(=O)(=O)c2ccc(Br)s2)cc1,0,?,0,65.6,0,0
O=C(NCCc1ccccc1)c1nn(-c2ccccc2F)nc1CO,0,0,0,0,0,0
COC(=O)c1c(CC=C(C)C)c(OC2OC(CO)C(O)C(O)C2O)c2ccccc2c1OC1OC(CO)C(O)C(O)C1O (stereo not given),0,0[12.6 µM],-,-,-,-
COc1ccc2sc(N(Cc3cccnc3)C(=O)c3cccs3)nc2c1,0,?,0,0,0,14µM
CCCCCN=C(N)NN=Cc1c[nH]c2ccc(OC)cc12,0,0,0,-,-,0
Cc1ccc(Cn2ccn(CC(=O)Nc3ccccc3C(F)(F)F)c(=O)c2=O)cc1,0,0,0,0,0,0
CS(=O)(=O)c1ccc(C(=O)OCC(=O)N2CCN(C3CCCCC3)CC2)cc1[N+](=O)[O-],-,0,-,-,-,-
CCOc1ccc(NC(=O)CNS(=O)(=O)c2ccc(Br)s2)cc1,0,0,0,0,0,0
NC(=O)Nc1cc(-c2ccc(CN3CCOCC3)cc2)sc1C(N)=O,0,0,22µM,-,-,0
COc1cc(O)c(C(CC(=O)N2CCCC(C)C2)c2ccc(OC)c(OC)c2)c(OC)c1 (stereo not given),-,0,-,-,-,-
O=C1CCCC2=C1C(c1[nH]ncc1Cl)NC(=S)N2 (stereo not given),-,0,-,-,-,-
CCCCCCCCCCCCCCCCC(C(=O)O)C(O)(CC(=O)O)C(=O)O (stereo not given),?,3.5µM,0,0,0,0
